MCF10A rereplic: inducers of DNA re-replication in MCF 10A breast cells | MCF 10A DNA re-replication, Hoechst nuclear intensity, 48 h | Potency, µM (series often up to 46.1 µM), for inactives: at the top dose activity, positive = re-replication, actives largely listed as activators | 350,000 tested, 2.9% active | AID 624296; further: potency means the concentration at half of the fitted maximal effect; % of control where 0% means no effect; nearly all actives have a fitted effect of over 50% in size
KCNH2 3.1 inh: inhibitors of human KCNH2 3.1 potassium channel isoform; U2OS KCNH2 3.1, thallium flux FluxOr; hits give low values; activity change, % (tested at about 1.8 µM); 340,000 tested, 0.95% active;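 active means maximum activity change below -70%; inconclusive means maximum activity change from -70% to -50%; inactive means maximum activity change above -50%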;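 further: thallium influx rate constant from kinetic fluorescence after stimulation buffer; on the % scale 0 is the no-effect control and ±100 the full control effect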
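Virally transduced U2OS (3.1 isoform, 4 h infection in dark at RT) → overnight 37 C → FluxOr + Red40 in HBSS/HEPES, 45 min → stimulation buffer, 2 min kinetic read → rate constant vs DMSO controls.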
KB-V1 cytotox: KB-V1 MDR subline cytotoxicity; KB-V1 MDR cells viability, CellTiter-Glo, 72 h; Potency, µM (highest dose often 46.1 µM), usual class: cytotoxic; 400,000 tested, 3.4% active; AID 1347076; further: potency means the concentration at half of the fitted maximal effect; on the % scale 0 is the no-effect control and ±100 the full control effect; nearly all actives have a fitted effect of over 60% in size
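In this primary screen, KB-V1 cells overexpressing P-gp are incubated with library compounds (lowest to highest concentration) for 72 h at 37 degrees C before a luminescent ATP viability read.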
KB-3-1 tox: kills parental KB-3-1 adenocarcinoma cells; 400,000 tested, 1.4% active; Potency, µM (titrated, usually from 46.1 µM), actives largely listed as cytotoxic; KB-3-1 viability, CellTiter-Glo ATP luminescence, 72 h; further: potency means the concentration at half of the fitted maximal effect; on the % scale 0 is the no-effect control and ±100 the full control effect; nearly all actives have a fitted effect of over 60% in size
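Multi-concentration cytotoxicity screen in KB-3-1 cells grown in DMEM lacking phenol red with 10% FBS. After 72 h at 37 °C with compound, ATP-dependent luminescence was recorded.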
SW480 rerep: inducers of DNA re-replication in SW480 colon cancer cells; SW480 DNA re-replication, Hoechst DNA content imaging, 48 h; Potency, µM (titrated, usually from 46.1 µM), for the others: top-dose re-replication activation, usual class: activators; 340,000 tested, 1.8% active; AID 624297; further: potency means the concentration at half of the fitted maximal effect; % of control where 0% means no effect; nearly all actives have a fitted effect of over 55% in size
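Image-based DNA-content assay: after two days of treatment, nuclei were labelled with the DNA dye Hoechst and imaged, and hits were compounds raising the count of nuclei showing high fluorescence intensity.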
KCNH2 WT inh: inhibitors of human wildtype KCNH2 potassium channel; Q12809; U2OS, BacMam KCNH2, thallium flux FluxOr; hits give low values; activity change, % at 1.84 µM; 340,000 tested, 0.37% active; AID 720551;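 active means maximum activity change below -70%; inconclusive means maximum activity change between -70% and -50%; inactive means maximum activity change above -50%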; further: on the % scale 0 is the no-effect control and ±100 the full control effect
Target sequence (Q12809 whole entry, looked up): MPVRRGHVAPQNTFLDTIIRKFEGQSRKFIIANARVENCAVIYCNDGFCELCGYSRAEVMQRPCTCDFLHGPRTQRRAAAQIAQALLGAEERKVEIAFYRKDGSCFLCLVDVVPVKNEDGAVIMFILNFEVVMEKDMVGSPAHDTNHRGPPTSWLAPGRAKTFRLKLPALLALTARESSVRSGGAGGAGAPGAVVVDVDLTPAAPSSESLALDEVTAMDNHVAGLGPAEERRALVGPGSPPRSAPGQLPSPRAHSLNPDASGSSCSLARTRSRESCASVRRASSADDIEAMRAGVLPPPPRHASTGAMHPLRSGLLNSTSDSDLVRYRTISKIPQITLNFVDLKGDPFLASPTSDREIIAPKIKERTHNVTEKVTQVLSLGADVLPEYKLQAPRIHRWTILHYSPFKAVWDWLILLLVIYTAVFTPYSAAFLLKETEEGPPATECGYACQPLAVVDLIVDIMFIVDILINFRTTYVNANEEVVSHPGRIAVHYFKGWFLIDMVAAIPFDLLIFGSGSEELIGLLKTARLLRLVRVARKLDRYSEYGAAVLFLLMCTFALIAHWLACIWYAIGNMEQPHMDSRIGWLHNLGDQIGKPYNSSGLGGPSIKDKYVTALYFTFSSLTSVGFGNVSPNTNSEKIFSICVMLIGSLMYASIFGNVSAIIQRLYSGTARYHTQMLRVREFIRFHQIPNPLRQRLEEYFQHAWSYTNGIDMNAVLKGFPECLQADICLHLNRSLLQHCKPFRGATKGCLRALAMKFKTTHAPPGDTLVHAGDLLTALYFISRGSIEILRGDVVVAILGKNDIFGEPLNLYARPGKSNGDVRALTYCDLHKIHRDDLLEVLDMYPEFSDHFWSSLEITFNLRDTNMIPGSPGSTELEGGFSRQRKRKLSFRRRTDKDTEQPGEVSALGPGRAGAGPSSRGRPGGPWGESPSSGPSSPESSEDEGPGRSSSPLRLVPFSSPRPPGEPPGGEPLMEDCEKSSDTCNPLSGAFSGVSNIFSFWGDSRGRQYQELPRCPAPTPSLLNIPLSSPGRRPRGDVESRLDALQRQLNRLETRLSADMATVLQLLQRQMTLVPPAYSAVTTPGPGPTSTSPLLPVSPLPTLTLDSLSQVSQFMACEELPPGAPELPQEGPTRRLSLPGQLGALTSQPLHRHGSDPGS
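U2OS cells were transduced with wild-type KCNH2 virus (2.03 x 10^8 / mL) for 4 h at room temperature, then cultured overnight at 37 C. Thallium flux was read with FluxOr dye. Rate constants were normalized to DMSO controls.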
* = called active by the depositor; i = inactive; ? = inconclusive; · = no result shown; [ ] = remark or other dose. Shown are actives, neighbours in structure and some others; about 7.6% of the full set was active somewhere. Unless noted, the call rests on the fitted dose curve; in most records, active means well fitted curve in the direction sought with a large enough effect; inconclusive means small, poorly fitted or top-dose-only effect, or another doubt; inactive means no such curve, though single readings can be large; an effect the other way counts as inactive or inconclusive.

SMILES | MCF10A rereplic | KCNH2 3.1 inh | KB-V1 cytotox | KB-3-1 tox | SW480 rerep | KCNH2 WT inh
COc1ccc(C(C[N+](=O)[O-])c2c(C)cc3ccccn23)cc1 (stereo unspecified) | 21µM* | -13 | i | i | ? | -5
COc1ccc(C)cc1S(=O)(=O)N1CCC(C(=O)NCCC2=CCCCC2)CC1 | 15% | 0 | i | i | -1% | -6
CC(C)CC(=O)Nc1ccc(C(=O)NNC(=S)NC(=O)C2CCCCC2)cc1 | -5% | 12 | 10µM* | i | 0% | -1
O=C(Cn1ncc2c1-c1ccccc1OC2)N1CCN(Cc2ccccc2)CC1 | -2% | -39 | i | i | -3% | -6
CCc1nnc(NS(=O)(=O)c2ccc(NC(=O)c3cc(Cl)ccc3OC)cc2)s1 | -2% | 20 | i | i | -6% | -3
Cc1ccnc(N2CCC(C(=O)NCc3ccc4c(c3)OCO4)CC2)n1 | -3% | -16 | i | i | -6% | -195*
Clc1ccc(-n2ncc3c(NCC4CCCO4)ncnc32)cc1 (stereo unspecified) | ? | 18 | 12µM* | 23µM* | 18µM* | 9
Clc1nnc2ccc(-c3ccccc3)nn12 | 27% | 2 | 16µM* | 23µM* | 1% | 1
Cc1ccccc1N1C(=O)CN(Cc2sccc2C)C1=S | 10% | 2 | 3.3µM* | ? | ? | 5
CCOC(=O)c1c(Nc2cccc(C(=O)OC)c2)nnc(-c2ccccc2)c1-c1ccccc1 | · | · | 13µM* | i | · | ·
C=CCn1c(SCC(=O)NC(=O)Cc2ccccc2)nnc1-c1ccccc1F | -4% | -13 | i | i | -9% | 4
O=C(Cc1ccc(Cl)cc1)Nc1ccc2oc(=O)ccc2c1 | 2% | -9 | i | i | 1% | 4
c1ccc(Oc2ccccc2-c2cc(NCCc3cccnc3)n3nccc3n2)cc1 | · | · | i | i | · | ·
O=C(CSc1ccc(F)cc1)Nc1nnc(-c2ccco2)o1 | -13% | 16 | i | i | -146% | 1
COc1ccc(-c2onc(C)c2-c2cnn(-c3ccccc3)c2)c(O)c1C | ? | -4 | i | i | ? | -2
O=C(N/N=C/C(Br)=C\c1ccccc1)c1n[nH]c2c1CCC2 | ? | 10 | ? | i | 0.52µM* | -6
C=CCOc1ccc(C2C(C(=O)c3ccco3)=C(O)C(=O)N2c2nnc(C)s2)cc1 (stereo unspecified) | 3% | -13 | i | i | -1% | -15
CC(=O)c1ccc(N2CCN(C(=O)c3ccc(Cn4c(=O)[nH]c5ccccc5c4=O)cc3)CC2)cc1 | · | · | i | i | · | ·
Cn1cnc2nc(Cl)nc(Cl)c21 | 7.3µM* | 10 | 3.7µM* | 3.3µM* | 1.3µM* | 0
Cn1c(=O)c2c(SCC(=O)NCc3ccco3)nc(-c3cccc(F)c3)nc2n(C)c1=O | · | · | ? | i | · | ·
CCC(C)(C)C1CCc2[nH]nc(C(=O)NC(C)C)c2C1 (stereo unspecified) | ? | 0 | i | i | -51% | -10
CN(C)C(CNS(=O)(=O)c1cc([N+](=O)[O-])ccc1Cl)c1ccco1 (stereo unspecified) | 2% | 5 | i | i | 2% | 1
Cc1cccc(N(C)C(=O)C2CCCN2S(=O)(=O)c2cccc3nsnc23)c1 (stereo unspecified) | 20% | 13 | i | i | 4% | -3
c1ccc(-n2cnnc2SCc2nc3ccccc3s2)cc1 | ? | 12 | 21µM* | i | 15% | 32
CN(c1ccccc1)S(=O)(=O)c1cc(C(=O)OCC(=O)c2c(N)n(C)c(=O)n(C)c2=O)ccc1Cl | 3% | -17 | 16µM* | i | -6% | -9
COc1ccccc1NC(=S)N(Cc1ccco1)Cc1cc2ccc(C)c(C)c2[nH]c1=O | ? | -2 | 1.8µM* | 0.92µM* | ? | 18
CCNC(=O)c1cc2c(c(-c3cccc(-c4cccnc4)c3)n1)[C@H](CCO)N(S(C)(=O)=O)C2 | · | · | ? | 2.9µM* | · | ·
